High-throughput results (PubChem)
HepG2 tox: qHTS for Inhibitors of TGF-b: Cytotox Counterscreen. actives 0.76% (n = 410,000). AID 588856, 2011. Potency, µM (series often up to 46.1 µM), most hits filed as cytotoxic. HepG2 CAGA-GFP viability, ATP luminescence, 18 h
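HepG2 CAGA-GFP cells (1000/well, DMEM with 1% FBS) received compound, then TGF-beta at 500 pg/mL final, and were incubated 18 hours at 37 degrees C. Viability was read by CellTiter-Glo luminescence. Media-only wells were set as complete cell-killing and DMSO as no toxicity.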
TGFb inhibitor: qHTS for Inhibitors of TGF-b; HepG2 CAGA-GFP TGF-b/SMAD3 reporter, GFP fluorescence, 18 h; TGF-beta stimulated, 500 pg/mL final; Potency, µM (titrated, usually from 46.1 µM), usual class: inhibitors; actives 1.2% (n = 410,000); note: nearly all actives have a fitted effect of over 65% in size
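Cell-based qHTS in HEPG2 carrying a CAGA-GFP Smad reporter; compounds added before 500 pg/mL final TGF-beta, 18 h incubation at 37 degrees C, GFP fluorescence quantified per cell by imaging cytometry.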
GLP-1R inv ag: qHTS of GLP-1 Receptor Inverse Agonists (Inhibition Mode); actives 1.6% (n = 410,000); HEK293 GLP-1R CRE-luciferase, luminescence, 24 h; GLP-1R form is constitutively active; Potency, µM (top dose mostly 38.3 µM), usual class: inhibitors; AID 624417, 2012; Glucagon-like peptide 1 receptor (Homo sapiens), P43220; note: nearly all actives have a fitted effect of over 55% in size
Target sequence (P43220 whole entry, looked up): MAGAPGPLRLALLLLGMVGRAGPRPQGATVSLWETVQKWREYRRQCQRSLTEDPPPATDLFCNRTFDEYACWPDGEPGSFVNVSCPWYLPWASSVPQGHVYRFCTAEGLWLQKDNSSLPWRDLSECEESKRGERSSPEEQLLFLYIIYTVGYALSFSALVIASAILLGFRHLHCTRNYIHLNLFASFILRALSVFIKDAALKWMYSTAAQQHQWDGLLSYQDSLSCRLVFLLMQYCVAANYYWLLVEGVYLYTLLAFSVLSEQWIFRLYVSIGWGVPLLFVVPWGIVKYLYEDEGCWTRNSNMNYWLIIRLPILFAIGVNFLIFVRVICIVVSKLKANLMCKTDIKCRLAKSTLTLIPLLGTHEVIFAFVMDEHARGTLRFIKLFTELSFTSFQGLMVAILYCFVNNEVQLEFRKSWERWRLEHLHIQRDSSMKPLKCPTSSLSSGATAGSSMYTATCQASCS
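Assay principle: reduced luminescence from a cAMP-responsive reporter in HEK293 cells co-expressing a constitutively active GLP-1R. Conditions: 24 hr compound incubation, 37 deg C, 5% CO2.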
ATXN2 expr inh: Primary qHTS for Inhibitors of ATXN expression; HEK-293 ATXN2-luciferase reporter, luminescence, 24 h; Potency, µM (top dose mostly 57 µM), hits mostly inhibitors; actives 0.72% (n = 360,000); note: nearly all actives have a fitted effect of over 55% in size
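qHTS (up to 57 uM final) was run with 24 h compound exposure of reporter cells at 37 °C. Each well was multiplexed: SteadyGlo luminescence measured ATXN2-luciferase expression after a fluorogenic Gly-Phe-AFC viability readout (25 uM final).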
S2 tox: Viability Counterscreen for Primary qHTS for Inhibitors of ATXN expression; AID 651635, 2014; actives 0.49% (n = 400,000); S2 cells (HEK-293 line with an ATXN2-luciferase reporter) viability, CellTiter-Fluor protease fluorescence, 24 h; Potency, µM (doses to about 56.7 µM), hits mostly cytotoxic; note: nearly all actives have a fitted effect of over 40% in size
GLP-1R agonist: qHTS of GLP-1 Receptor Agonists; AID 624172, 2012; HEK293 GLP-1R CRE-luciferase, luminescence, 4-6 h; cells express a hypersensitive GLP-1R form; actives 0.007% (n = 380,000); Glucagon-like peptide 1 receptor (Homo sapiens), P43220; Potency, µM (doses to about 45.6 µM), usual class: activators
A number is an active result; – = inactive; ? = inconclusive; · = not tested or not shown; ! = not confirmed by another sample; [ ] = dose if it differs, or a comment. Shown are actives, neighbours in structure and some others; about 3.7% of the full set was active somewhere. Calls come from the whole dose curve; as a rule, active = well fitted curve in the direction sought with a large enough effect; inconclusive = small, poorly fitted or top-dose-only effect, or another doubt; inactive = no such curve, though single readings can be large; an effect the other way counts as inactive or inconclusive.

SMILES	HepG2 tox	TGFb inhibitor	GLP-1R inv ag	ATXN2 expr inh	S2 tox	GLP-1R agonist
CC(Oc1cccc([N+](=O)[O-])c1)C(=O)NCCC1=CCCCC1 (stereo not drawn)	–	–	–	–	–	–
NS(=O)(=O)c1cccc2c1C(=O)c1cccc(O)c1C2=O	·	·	·	3.1µM	·	·
Cc1cccc(NC2=C(NC(=O)c3ccccc3)C(=O)c3ccccc3C2=O)c1	–	?	?	?	?	–
COc1cccc(Nc2c3c(nc4c(-c5ccccc5)c(C)nn24)CCC3)c1	–	–	5.01µM	–	–	–
CN(C)c1ccc(/C=C2\SC(=O)N(CCc3nnc(N)s3)C2=O)cc1	–	–	?	4µM	–	–
O=C(CCS(=O)(=O)c1ccccc1)N(Cc1cccnc1)c1nc2c(Cl)cccc2s1	–	4µM	–	·	·	·
Cc1cc(NC(=O)c2ccccc2-c2ccccc2)ccc1Br	–	?	10µM	–	–	–
Cc1cc(-c2ccc(N=Nc3ccc4c(S(=O)(=O)O)cc(S(=O)(=O)O)c(N)c4c3O)c(C)c2)ccc1N=Nc1ccc2c(S(=O)(=O)O)cc(S(=O)(=O)O)c(N)c2c1O	·	·	·	·	13µM	–
O=C(CCn1cncn1)NCC1Cc2cc(-c3ccsc3)cc(Cl)c2O1 (stereo not drawn)	·	·	·	·	–	·
COc1cc(OC)cc(C(=O)Nc2nc(CC(=O)NCc3ccc(F)cc3)cs2)c1	–	–	7.1µM	–	?	–
Cc1cccc(-c2nnn3c2nc(NCCc2ccc(S(N)(=O)=O)cc2)c2cc(Cl)ccc23)c1	–	?	–	–	–	–
CN(C)CCN1C(=O)C2C(C(=O)Nc3cc(Cl)cc(Cl)c3)C3C=CC2(O3)C1C(=O)NC1CCCCC1 (stereo not drawn)	–	–	10µM	–	–	–
COc1cc2c(cc1OC)C(c1ccc(F)cc1)N(c1ccccc1)C(=O)C2 (stereo not drawn)	–	–	–	–	–	·
O=C(Cc1ccc(-c2ccc(OCCN3CCOCC3)cc2)cn1)NCc1ccccc1	·	·	·	–	·	·
O=c1c2cc(Br)ccc2nc(-c2cccc(C(F)(F)F)c2)n1O	14µM	?	–	?	?	–
COc1ccc(-c2nc3cc(NC(=O)Cc4ccc(Cl)cc4)ccc3o2)cc1OC	–	?	–	·	·	·
CSc1cccc(-c2nnc(NC(=O)c3ccc4c(c3)OCCO4)o2)c1	–	–	–	·	·	·
CCCCN(c1ccccc1)S(=O)(=O)N(C)C	–	–	–[7.66 µM]	–	–	–
COC(=O)C1(Cc2cc(-c3cccc(Br)c3)no2)CCN(C(=O)OC(C)(C)C)CC1	–	?	10µM	–	?	–
O=C(Nc1ccc(Cc2ccncc2)cc1)c1ccc([N+](=O)[O-])o1	–	15.8µM	–	–	–	–
CC(C)c1ccc(CN(Cc2ccco2)c2cnc(S(C)(=O)=O)nc2C(=O)Nc2ccccc2)cc1	–	?	5µM	–	–	·
Cc1ccc(O)c(C(CC(=O)NC(C)C)c2ccccc2)c1 (stereo not drawn)	–	?	–	–	–	–
C=CCN=c1scc(-c2ccccc2)n1/N=C/c1ccccn1	–	?	11.2µM	–	–	–
CC(NC(=O)COC(=O)c1ccco1)C12CC3CC(CC(C3)C1)C2 (stereo not drawn)	–	–	·	·	·	·
COc1ccc(CCNc2ncnc3c2oc2ccccc23)cc1OC	–	?	–	28µM	·	–
SMILES	HepG2 tox	TGFb inhibitor	GLP-1R inv ag	ATXN2 expr inh	S2 tox	GLP-1R agonist
COC(=O)c1ccc(-c2ccco2)n1Cc1nc(-c2ccc(OC)c(OC)c2)oc1C	–	?	10µM	–	–	–
CCOc1ccc(CN2CCOc3ccc(C(O)c4cccnc4)cc3C2)cc1 (stereo not drawn)	·	·	·	·	–	·
Cc1ccc(-c2csc3ncnc(NCCN4CCOCC4)c23)cc1	–	–	?	–	–	–
CC(=O)N(O)c1ccc(/C=C2\C=Cc3ccccc32)cc1	–	–	·	·	·	·
CCCCCCCCCCOC(=O)Cn1c(COc2ccc(OC)cc2)[n+](C)c2ccccc21	11µM!	10µM	?	?	?	–
O=C(N/C(=C/c1ccc([N+](=O)[O-])cc1)C(=O)N1CCCC1)c1ccccc1	–	–	–	–	–	–
O=C(CS(=O)(=O)c1cccc2nsnc12)N1CCN(c2ccccc2F)CC1	–	16µM	–	–	–	·
COc1ccc(C23CC4CC(CC(C4)C2)C3)cc1C(=O)NCCN(C)C	16µM	?	?	·	·	–
Cc1cc(OCCNCCO)cc(C)c1Cl	–	–	8.9µM	–	–	–
O=S(=O)(Nc1ccc(Br)cc1)c1cccc2cccnc12	–	–	?	–	–	–
Cc1ccc2nc(N(CCCN(C)C)C(=O)c3cc(-c4cccs4)nc4ccccc34)sc2c1	11µM	16µM	2.5µM	?	32µM	–
CC(C)Cn1c(-c2ccc(Br)cc2)c[nH]c1=S	–	?	10µM	–	–	–
Cc1ccc(CNC(=O)c2cc(-c3ccccc3C)nn2CC2CC(c3cccnc3)=NO2)cc1 (stereo not drawn)	–	?	–	–	–	–
O=C(c1nc(-c2ccc(Cl)cc2)n2c1CCCCC2)N1CCN(c2ccccc2F)CC1	–	?	?	–	?	·
Cc1noc2ncnc(Sc3ccc(Cl)cc3)c12	14µM	?	–	–	?	–
COc1cccc(CC2(CO)CCCN(Cc3ccc(CO)o3)C2)c1 (stereo not drawn)	–	–	–	–	–	–
COc1ccc(N2CCN(Cc3nnc(-c4cccc(Br)c4)o3)CC2)cc1	–	–	–	–	–	·
COc1ccc(-c2cc(C(F)(F)F)nc(S(=O)(=O)CCC(=O)N3CCOCC3)n2)cc1	–	–	–	?	?	–
CCOc1ccc(OCC)c(Nc2nc3ccc(Cl)cc3n3cnnc23)c1	–	·	–	·	·	·
Cc1ccc(N(NC(=O)C(O)(c2ccccc2)c2ccccc2)C(=O)CCl)cc1	16µM	?	?	28µM	18µM	–
COc1ccccc1CCNCc1ccc(OC)c(OCc2ccccc2)c1	–	–	–	?	?	–
C1=Nc2ccccc2/C1=C/c1c[nH]c2ccccc12	–	–	·	·	·	·
COC(=O)c1ccc(NC(=S)NC2CCCCC2)cc1	–	–	?	–	–	–
CCOC(=O)N1CCC(N2C(=O)c3ccccc3C2Nc2cc(OC)c(OC)c(OC)c2)CC1 (stereo not drawn)	–	–	–	–	–	–
